Experimental data reported in PubChem BioAssay (NCATS).
Calls of active or inactive are those of the source. Calls follow the shape of the full dose curve.

target: Glucocorticoid receptor (Homo sapiens) (UniProt P04150); assay: GR-EFC Redistribution (AID 451); conditions: CHO-K1 GR-EFC translocation, beta-gal luminescence, 2 h
Text: NIH Molecular Libraries Screening Centers Network [MLSCN]
NIH Chemical Genomics Center [NCGC]
The glucocorticoid receptor (GR) is a cytoplasmic receptor that belongs to the nuclear receptor family of ligand-dependent transcription factors. Upon glucocorticoid binding to its receptor, the glucocorticoid-GR complex translocates into the nucleus, where it binds as a dimer to specific DNA sequences (glucocorticoid response elements), enhancing or suppressing transcription of a wide variety of glucocorticoid-responsive genes. In addition to their important roles in normal physiology and metabolism, glucocorticoids are administered exogenously as treatments for a wide variety of allergic, autoimmune, and neoplastic conditions. Identification of compounds that modulate aspects of GR signalling would be useful in dissecting glucocorticoid response pathways as well as developing GR modulators with more targeted clinical effects.
Traditionally, GR modulators have been identified using receptor binding or direct transactivation assays. However, assays for glucocorticoid-dependent nuclear translocation can also be used to screen for compounds affecting GR signaling.
Immunocytochemical staining has been used to assay for GR translocation, but is not suitable for high throughout screening due to the multiple reagent addition and wash steps required. Recently, a novel cell-based GR assay in Enzyme Fragment Complementation (EFC) format was developed by DiscoveRx (Fremont, CA). The assay uses EFC of b-galactosidase (b-gal) as an indicator of GR-translocation in engineered CHO-K1 biosensor cells. The enzyme acceptor (EA) fragment of b-gal resides in the nucleus , as designed through the use of a proprietary set of sequence additions and modifications. The small peptide enzyme donor (ED) fragment of b-gal is fused directly to the C-terminus of GR, and is localized in the cytoplasm is the absence of receptor signaling. Upon binding to a GR ligand, the complex translocates to the nucleus, where intact enzyme activity is restored by complementation and b-gal activity is detected. We optimized this GR-EFC assay in homogenous 1536-well plate assay format for high throughput screening.
NCGC Assay Protocol Summary:
CHO-K1 cells stably expressing NLS-enzyme acceptor fragment (EA) of b-gal and GR-enzyme donor (ED) fragment of b-gal were maintained in F12 medium (Invitrogen, Carlsbad, CA) at 37 Celsius degrees under a humidified atmosphere containing 5% CO2 and 95% air. The medium contained 10% FBS, 2 mM L-glutamine, 50 U/ml penicillin 50 ug/ml streptomycin, and 250 ug/ml hygromycin and 500 ug/ml G418 (Invitrogen).
GR-translocation was measured beta-gal enzyme activity using the PathHunter Detection Kit containing cell membrane permeablizing reagent and beta-gal substrate (DiscoveRx, Fremont, CA). All compounds were screened as titrations from 0.6 nM to 46 uM final concentration. The assay was performed in 1536-well format as follows:
5 uL cell suspension (1,000 cells)/well
Incubation at 37 Celsius degrees for two hours
1.25 uL 1X detection buffer from the kit supplied by DiscoveRx
Incubation at room temperature for one hour
Read plate in luminescence mode in ViewLux plate reader (PerkinElmer)
Keywords: NIH Roadmap, MLSCN, MLI, MLSMR, GR-EFC, GREFC, qHTS, NCGC
Potency is read from the fitted curve at half-maximal effect.

Chain of Glucocorticoid receptor (Homo sapiens) (P04150 whole entry, looked up): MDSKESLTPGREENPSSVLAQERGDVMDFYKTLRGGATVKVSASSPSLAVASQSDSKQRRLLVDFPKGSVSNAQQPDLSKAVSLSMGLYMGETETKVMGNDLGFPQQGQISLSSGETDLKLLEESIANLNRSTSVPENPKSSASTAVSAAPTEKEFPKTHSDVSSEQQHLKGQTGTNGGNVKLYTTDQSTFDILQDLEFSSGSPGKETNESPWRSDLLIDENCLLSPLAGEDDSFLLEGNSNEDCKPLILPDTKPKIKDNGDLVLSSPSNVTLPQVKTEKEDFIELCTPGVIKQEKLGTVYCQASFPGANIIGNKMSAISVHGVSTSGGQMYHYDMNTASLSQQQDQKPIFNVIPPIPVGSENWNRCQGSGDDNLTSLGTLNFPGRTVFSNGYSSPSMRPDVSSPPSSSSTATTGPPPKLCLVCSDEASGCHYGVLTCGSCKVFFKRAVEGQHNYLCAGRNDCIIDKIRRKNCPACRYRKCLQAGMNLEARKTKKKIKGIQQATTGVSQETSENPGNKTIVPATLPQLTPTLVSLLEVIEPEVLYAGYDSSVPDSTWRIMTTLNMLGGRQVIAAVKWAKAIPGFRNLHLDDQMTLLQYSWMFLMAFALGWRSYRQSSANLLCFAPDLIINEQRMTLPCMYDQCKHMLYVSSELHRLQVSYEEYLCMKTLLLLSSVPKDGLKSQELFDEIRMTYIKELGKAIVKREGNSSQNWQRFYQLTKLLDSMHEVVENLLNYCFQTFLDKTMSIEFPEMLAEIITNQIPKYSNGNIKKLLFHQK

Potency, inactive:
CC(=O)N1CCC2(CC1)CCN(C(=O)Nc1cccc(F)c1)CC2 > 46 µM
COc1ccc(NC(=O)N2CCC3(CC2)CCN(C(=O)c2csnn2)CC3)cc1 > 46 µM
COc1ccc(-c2nc3cnc(N4CCN(C)CC4)nc3n(Cc3cccc(OC)c3)c2=O)cc1 > 46 µM
COc1cccc(Cn2c(=O)c(C)nc3cnc(N4CCN(C)CC4)nc32)c1 > 46 µM
N=C(N)SCCc1cccc(CCSC(=N)N)c1 > 46 µM
Cc1ccccc1-c1nccc(Nc2ccc(F)cc2)n1 > 46 µM
COCCn1c(=O)cnc2cnc(Nc3ccccc3)nc21 > 46 µM
CCCC(=O)NCCc1c2n(c3ccc(OC)cc13)Cc1ccccc1-2 > 46 µM
COCCNc1ncnc2ccc(-c3cccnc3)cc12 > 46 µM
N#Cc1cccc(-c2nc3cnc(N4CCOCC4)nc3n(C3CC3)c2=O)c1 > 46 µM
CCNc1ncc2nc(CCc3ccccc3)c(=O)n(CCOC)c2n1 > 46 µM
CN1CCN(c2ncc3nc(-c4cccc(C#N)c4)c(=O)n(Cc4ccc(F)cc4)c3n2)CC1 > 46 µM
O=c1cnc2cncnc2n1Cc1ccc(F)cc1 > 46 µM
CCNc1ncc2nc(C)c(=O)n(C3CC3)c2n1 > 46 µM
COCCNc1ccnc(-c2cccc(NS(C)(=O)=O)c2)n1 > 46 µM
N#CCCn1c(=O)c(CCc2ccccc2)nc2cnc(Oc3cccc(Cl)c3)nc21 > 46 µM
COc1cccc(Nc2ncc3nc(C)c(=O)n(C4CC4)c3n2)c1 > 46 µM
CCNc1ncc2nc(C)c(=O)n(Cc3cccs3)c2n1 > 46 µM
CC(C)NC(=O)N1CC2(CCN(C(=O)c3ccncc3)CC2)C1 > 46 µM
Cc1noc(C)c1-c1cncnc1N(C)Cc1ccco1 > 46 µM
CNc1ncnc2ccc(-c3ccccc3C)cc12 > 46 µM
COc1ccc(Oc2ncc3ncc(=O)n(C[C@H]4CCCO4)c3n2)cc1 > 46 µM
COC(=O)N1CCC2(CC1)CN(C(=O)Nc1cccc(C#N)c1)C2 > 46 µM
COc1ccccc1CNc1cc(-c2c(C)noc2C)ncn1 > 46 µM
N#Cc1cccc(NC(=O)N2CC[C@@]3(CCCN(C(=O)c4ccncc4)C3)C2)c1 > 46 µM
COc1ccc(-c2nc3cnc(N4CCN(C)CC4)nc3n(Cc3ccc(F)cc3)c2=O)cc1 > 46 µM
c1cncc(-c2cncnc2NC2CCNCC2)c1 > 46 µM
COc1ccc(-n2c(=O)c(-c3cccs3)nc3cncnc32)cc1 > 46 µM
O=C(c1ccncc1)N1CCC2(CC1)CN(c1ncccn1)C2 > 46 µM
CC(=O)NCCNc1ncnc2ccc(-c3ccoc3)cc12 > 46 µM
Cc1nc2cnc(N3CCN(C)CC3)nc2n(Cc2ccc(F)cc2)c1=O > 46 µM
COc1ccc(C(=O)N2CCC3(CC2)CN(Cc2ccc(C#N)cc2)C3)cc1 > 46 µM
CN(C)c1ncc2nc(-c3cc(F)cc(F)c3)c(=O)n(CCC#N)c2n1 > 46 µM
NCCNC(=O)c1ccc(Cl)cc1 > 46 µM
COc1ccc2[nH]cc(CCNc3ncncc3-c3c(C)noc3C)c2c1 > 46 µM
CCNc1ncc2nc(-c3ccccc3)c(=O)n(C[C@H]3CCCO3)c2n1 > 46 µM
CCn1c(=O)c2[nH]c(-c3ccccc3)nc2n(CC)c1=O > 46 µM
COc1cccc(-c2cncnc2NCc2ccccc2)c1 > 46 µM
CN1CCN(c2ncc3nc(-c4cc(F)cc(F)c4)c(=O)n(Cc4cccs4)c3n2)CC1 > 46 µM
COc1ccc(-n2c(=O)c(-c3ccccc3)nc3cnc(N4CCNCC4)nc32)cc1 > 46 µM
